# Laboratory results reported in PubChem BioAssay (NCATS).
# Values joined by “and” are separate entries in the source; they are usually repeats but may differ in a detail not shown here. Equal values may be shown once. Inconclusive results are not listed. Entries that show only a call come without a potency. A number with no mark means an inactive call. Active and inactive are the calls of the source. Calls come from the whole dose curve; as a rule, active = well fitted inhibition curve with a large enough effect; inconclusive = small, poorly fitted or top-dose-only effect; inactive = flat fitted curve, though single readings scatter.
# Tests used:
# CRL-7250 = normal cell line; assay: Cytotoxic Profiling of Annotated Libraries Using Quantitative High-Throughput Screening (AID 1296008); settings: Five cell lines viability, CellTiter-Glo ATP luminescence, 48-72 h; max response: active compounds read low; note: potency is the fitted concentration of half-maximal effect
# Method in brief: (§1)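 Cytotoxicity was measured as CellTiter-Glo ATP luminescence, read after 10 min at room temperature. Compound treatment of the cells lasted 48 or 72 hr at 37 degrees Celsius in a qHTS format.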
# HEK293 = assay: as above; settings: Five cell lines viability, CellTiter-Glo ATP luminescence, 48-72 h; max response: active compounds read low
# Method in brief: as §1
# HaCat [1] = assay: as above; settings: Five cell lines viability, CellTiter-Glo ATP luminescence, 48-72 h; max response: active compounds read low
# Method in brief: as §1
# KB-3-1 = assay: as above; settings: Five cell lines viability, CellTiter-Glo ATP luminescence, 48-72 h; max response: active compounds read low
# Method in brief: as §1
# NIH3T3 = assay: as above; settings: Five cell lines viability, CellTiter-Glo ATP luminescence, 48-72 h; max response: active compounds read low
# Method in brief: as §1
# HACAT [2] = assay: qHTS assay to identify novel small-molecules to repurpose for Merkel cell carcinoma treatment (AID 1296009); settings: MCC and control cell lines, CellTiter-Glo viability, 72 h; at 44.8 µM (top of the series) unless noted; note: potency is the fitted concentration of half-maximal effect
# Method in brief: (§2)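 72 hr, 37 degree celsius; NPC 8-pt / MIPE 11-pt dose response; compound pinned in DMSO; CellTiter-Glo, 10 min RT, luminescence; normalized to no-cell and DMSO controls.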
# MCC-13 = assay: as above; settings: MCC and control cell lines, CellTiter-Glo viability, 72 h; series mostly up to 46 µM
# Method in brief: as §2
# MCC-26 = assay: as above; settings: MCC and control cell lines, CellTiter-Glo viability, 72 h; series mostly up to 46 µM
# Method in brief: as §2
# HEK293T = assay: as above; settings: MCC and control cell lines, CellTiter-Glo viability, 72 h; at 44.8 µM (top of the series) unless noted
# Method in brief: as §2
# W2 = assay: qHTS profiling for inhibitors of Plasmodium falciparum proliferation (AID 504749); settings: P. falciparum in erythrocytes, SYBR Green DNA, 72 h; series mostly up to 28.7 µM
# Method in brief: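 Infected RBCs, 0.3% parasitemia/2.5% Hct final; cpd 72 h, 37 C, 5% CO2; lysis buffer with saponin/triton/SYBR Green I, o/n RT dark; FI 485/535; norm. to artemisinin (0.29 uM) and DMSO.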
# Note: nearly all actives have a fitted effect of over 60% in size.
smiles,measurement,setting,value
CCC(c1ccc(O)cc1)C(CC)c1ccc(O)cc1 (configuration not stated),outcome,CRL-7250,inactive
same,max response,HEK293,-1.04%
same,outcome,HaCat [1],inactive
same,max response,KB-3-1,9.65%
same,outcome,NIH3T3,inactive
same,outcome,HACAT [2],inactive
same,Potency,MCC-13,inactive
same,Potency,MCC-26,inactive
COc1cc([C@H]2Oc3cc([C@H]4Oc5cc(O)cc(O)c5C(=O)[C@H]4O)ccc3O[C@H]2CO)ccc1O,outcome,CRL-7250,inactive
same,max response,HEK293,-13.7%
same,outcome,HaCat [1],inactive
same,max response,KB-3-1,-0.459%
same,max response,NIH3T3,0.0248%
same,outcome,HACAT [2],inactive
same,Potency,MCC-13,inactive
same,Potency,MCC-26,inactive
CO[C@H]1C=CO[C@@]2(C)Oc3c(C)c(O)c4c(O)c(c(C=NN5CCN(C)CC5)c(O)c4c3C2=O)NC(=O)C(C)=CC=C[C@H](C)[C@H](O)[C@@H](C)[C@@H](O)[C@@H](C)[C@H](OC(C)=O)[C@H]1C,max response,CRL-7250,-4.52%
same,max response,HEK293,3.97%
same,outcome,HaCat [1],inactive
same,max response,KB-3-1,0.835%
same,max response,NIH3T3,-3.12%
same,outcome,HACAT [2],inactive [at 9.27 µM]
same,"activity change, negative = cytotoxicity",MCC-13,-0.156% [at 9.22 µM]
same,"activity change, negative = cytotoxicity",MCC-26,-1.4% [at 9.22 µM]
Cc1cc(NC(=O)Nc2ccc(N(C)C)cc2)c2cc(F)cc(F)c2n1,outcome,CRL-7250,inactive
same,Potency,HEK293,14.8 µM (active)
same,outcome,HaCat [1],inactive
same,outcome,KB-3-1,inactive
same,outcome,NIH3T3,inactive
same,outcome,HACAT [2],inactive
same,Potency,MCC-13,inactive
same,Potency,MCC-26,inactive
O=C(O)CCC=CCC[C@@H]1[C@H](N2CCCCC2)[C@@H](O)C[C@@H]1OCc1ccc(-c2ccccc2)cc1,outcome,CRL-7250,inactive
same,max response,HEK293,-1.41%
same,outcome,HaCat [1],inactive
same,outcome,KB-3-1,inactive
same,max response,NIH3T3,3.59%
same,outcome,HACAT [2],inactive
same,Potency,MCC-13,inactive
same,Potency,MCC-26,inactive
Cc1nc(C(=O)NCC(=O)O)c(O)c2ccc(Oc3ccccc3)cc12,max response,CRL-7250,-26.8%
same,max response,HEK293,-3.39% and -0.739%
same,outcome,HaCat [1],inactive
same,max response,KB-3-1,-6.73% and -11.5%
same,max response,NIH3T3,-5.42% and -6%
same,outcome,HACAT [2],inactive
same,Potency,MCC-13,inactive
same,Potency,MCC-26,inactive
CC(=O)N1CCN(c2ccc(OCc3nn(C)c(C)c3-c3cccc4c(CCCOc5cc(C)c(Cl)c(C)c5)c(C(=O)O)n(Cc5cccnc5)c34)cc2)CC1,max response,CRL-7250,4.49%
same,outcome,HEK293,inactive; activator
same,outcome,HaCat [1],inactive
same,max response,KB-3-1,1.85%
same,outcome,NIH3T3,inactive
same,outcome,HACAT [2],inactive
same,outcome,HEK293T,inactive; activator
same,Potency,MCC-13,inactive
same,Potency,MCC-26,inactive
NCC1CCC(C(=O)O)CC1 (configuration not stated),max response,CRL-7250,-3.04%
same,max response,HEK293,2.93%
same,outcome,HaCat [1],inactive
same,max response,KB-3-1,7.37% and 2.9%
same,max response,NIH3T3,-3.72%
same,outcome,HACAT [2],inactive
same,Potency,MCC-13,inactive
same,Potency,MCC-26,inactive
O=C(Nc1ccccc1)Nc1ccc(-c2ccc(C(=O)[C@H]3CCC[C@H]3C(=O)O)cc2)cc1,outcome,CRL-7250,inactive
same,max response,HEK293,-0.566%
same,outcome,HaCat [1],inactive
same,max response,KB-3-1,9.29%
same,max response,NIH3T3,3.03%
same,outcome,HACAT [2],inactive
same,Potency,MCC-13,inactive
same,Potency,MCC-26,inactive
N[C@@H](CC(=O)N1CCn2c(nnc2C(F)(F)F)C1)Cc1cc(F)c(F)cc1F,max response,CRL-7250,-4.16%
same,max response,HEK293,1.14%
same,outcome,HaCat [1],inactive
same,max response,KB-3-1,-6.59%
same,max response,NIH3T3,-2.27%
same,outcome,HACAT [2],inactive
same,Potency,MCC-13,inactive
same,Potency,MCC-26,inactive
CC(=O)NCCC(=O)N[C@@H](CCC(N)=O)C(=O)N[C@@H](CO)C(=O)N[C@@H](CCC(N)=O)C(=O)N[C@@H](CCC(N)=O)C(=O)N[C@H](C(=O)N[C@@H](Cc1ccccc1)C(=O)N[C@]1(C)CCCCCCC=CCCC[C@@](C)(C(=O)N[C@@H](CCC(N)=O)C(=O)N[C@@H](CC(N)=O)C(N)=O)NC(=O)[C@H](CC(C)C)NC(=O)[C@H](CC(C)C)NC(=O)[C@@H](CCCNC(=N)N)NC(=O)[C@H](Cc2c[nH]c3ccccc23)NC(=O)[C@H](CC(C)C)NC(=O)[C@H](CC(N)=O)NC1=O)[C@H](C)O,max response,CRL-7250,1.13%
same,max response,HEK293,-2.69%
same,outcome,HaCat [1],inactive
same,outcome,KB-3-1,inactive
same,max response,NIH3T3,0.272%
same,outcome,HACAT [2],inactive
same,Potency,MCC-13,inactive
same,Potency,MCC-26,inactive
CN(CC=CC#CC(C)(C)C)Cc1cccc2ccccc12,max response,CRL-7250,1.65%
same,outcome,HEK293,inactive
same,outcome,HaCat [1],inactive
same,max response,KB-3-1,4.31%
same,max response,NIH3T3,-1.72%
same,outcome,HACAT [2],inactive
same,outcome,HEK293T,inactive
same,Potency,MCC-13,inactive
same,Potency,MCC-26,inactive
CN1[C@H]2CC[C@H]1CC(OC(=O)c1c[nH]c3ccccc13)C2 (some centres not stated),max response,CRL-7250,-1.18%
same,max response,HEK293,-1.65%
same,outcome,HaCat [1],inactive
same,max response,KB-3-1,6.19%
same,outcome,NIH3T3,inactive
same,outcome,HACAT [2],inactive
same,Potency,MCC-13,inactive
same,Potency,MCC-26,inactive
O=C(NCCCCN1CCOCC1)c1cc2ccccc2o1,max response,CRL-7250,-1.43%
same,max response,HEK293,-14.9%
same,outcome,HaCat [1],inactive
same,outcome,KB-3-1,inactive
same,max response,NIH3T3,3.06%
same,outcome,HACAT [2],inactive
same,Potency,MCC-13,inactive
same,Potency,MCC-26,inactive
CC[C@H](NC(=O)[C@H](C)NC)C(=O)N1C[C@@H](O)C[C@H]1Cc1c(-c2[nH]c3cc(F)ccc3c2C[C@H]2C[C@H](O)CN2C(=O)[C@H](CC)NC(=O)[C@H](C)NC)[nH]c2cc(F)ccc12,outcome,CRL-7250,inactive
same,max response,HEK293,1%
same,outcome,HaCat [1],inactive
same,outcome,KB-3-1,inactive
same,outcome,NIH3T3,inactive
same,outcome,HACAT [2],inactive
same,Potency,MCC-13,inactive
same,Potency,MCC-26,inactive
O=c1[nH]c(=O)n([C@H]2C[C@@H](O)[C@@H](CO)O2)cc1I,max response,CRL-7250,-2.59%
same,max response,HEK293,-22.9%
same,max response,HaCat [1],1.35%
same,outcome,KB-3-1,inactive
same,max response,NIH3T3,3.2%
same,Potency,MCC-13,inactive
same,Potency,MCC-26,inactive
CC(C)C[C@@H](N)[C@H](O)C(=O)N[C@H](C(=O)N[C@H](C(=O)N[C@@H](CC(=O)O)C(=O)O)C(C)C)C(C)C,max response,CRL-7250,3.99%
same,max response,HEK293,3.01%
same,max response,HaCat [1],1.98%
same,max response,KB-3-1,4.23%
same,max response,NIH3T3,1.99%
same,Potency,MCC-13,inactive
same,Potency,MCC-26,inactive
FC(F)(F)c1ccc(C=Cc2nc(COc3ccc(CCCCn4ccnn4)cc3)co2)cc1,Potency,CRL-7250,0.0132 µM (active)
same,max response,HEK293,-116%
same,Potency,HaCat [1],7.43 µM (active)
same,max response,KB-3-1,-26.9%
same,max response,NIH3T3,-14.8%
same,Potency,MCC-13,10.5 µM (active)
OC[C@H]1O[C@@H](OCCc2ccc(O)cc2)[C@H](O)[C@@H](O)[C@H]1O,max response,CRL-7250,-2.13%
same,max response,HEK293,0.731%
same,max response,HaCat [1],-11.4%
same,max response,KB-3-1,-11.7%
same,max response,NIH3T3,2.07%
same,Potency,MCC-13,inactive
same,Potency,MCC-26,inactive
COc1ccc2ccc(=O)oc2c1CC=C(C)C,max response,CRL-7250,-22%
same,max response,HEK293,-5%
same,max response,HaCat [1],-6.16%
same,outcome,KB-3-1,inactive
same,max response,NIH3T3,-31.4%
same,Potency,MCC-13,inactive
same,Potency,MCC-26,inactive
O=C(O)c1nc(=O)[nH]c(=O)[nH]1,Potency,W2,inactive
same,max response,CRL-7250,1.07%
same,max response,HEK293,-17.5%
same,max response,HaCat [1],1.83%
same,max response,KB-3-1,13.7% and 2.52%
same,max response,NIH3T3,0.163%
same,Potency,MCC-13,inactive
same,Potency,MCC-26,inactive
O=C1C(CCC(O)c2ccc(F)cc2)C(c2ccc(O)cc2)N1c1ccc(F)cc1 (configuration not stated),Potency,W2,inactive
same,max response,CRL-7250,-5.06%
same,outcome,HEK293,inactive
same,max response,HaCat [1],3.02%
same,max response,KB-3-1,-2.23%
same,max response,NIH3T3,1.16%
same,outcome,HEK293T,inactive
same,Potency,MCC-13,inactive
same,Potency,MCC-26,inactive
Cc1ccc(S(=O)(=O)Nc2nc3ccccc3nc2Nc2ccc3nsnc3c2)cc1,max response,CRL-7250,-6.76%
same,max response,HEK293,4.32%
same,Potency,HaCat [1],14.4 µM (active)
same,outcome,KB-3-1,inactive
same,max response,NIH3T3,-28.1%
same,Potency,MCC-13,inactive
same,Potency,MCC-26,inactive
O[C@@H](COc1cccc2ncccc12)CN1CCN(C2c3ccccc3[C@@H]3[C@H](c4ccccc42)C3(F)F)CC1 (some centres not stated),outcome,CRL-7250,inactive
same,Potency,HEK293,10.6 µM (active) and 18.4 µM (active)
same,max response,HaCat [1],-3.25%
same,max response,KB-3-1,2.31%
same,outcome,NIH3T3,inactive
same,Potency,MCC-13,inactive
same,Potency,MCC-26,inactive
COc1cccc(OC)c1-c1cc(C(=O)NC2(C(=O)O)C3CC4CC(C3)CC2C4)nn1-c1ccnc2cc(Cl)ccc12 (configuration not stated),max response,CRL-7250,-4.21%
same,max response,HEK293,-21.7%
same,max response,HaCat [1],-12%
same,outcome,KB-3-1,inactive
same,outcome,NIH3T3,inactive
same,Potency,MCC-13,inactive
same,Potency,MCC-26,inactive
Cc1nc(NC(=O)N2CCC[C@@H]2C(N)=O)sc1-c1csc(C(C)(C)C)n1,Potency,CRL-7250,1.32 µM (active)
same,Potency,HEK293,2.35 µM (active)
same,Potency,HaCat [1],1.87 µM (active)
same,Potency,KB-3-1,13.2 µM (active)
same,Potency,NIH3T3,4.69 µM (active)
same,Potency,MCC-13,inactive
Nc1ncnc2c1c(-c1cccc(OCc3ccccc3)c1)cn2C1CC(CN2CCC2)C1 (configuration not stated),outcome,CRL-7250,inactive
same,Potency,HEK293,26.4 µM (active) and 8.2 µM (active)
same,max response,HaCat [1],4.36%
same,Potency,KB-3-1,23.1 µM (active)
same,Potency,NIH3T3,23.5 µM (active) and 4.61 µM (active)
same,Potency,MCC-13,inactive
same,Potency,MCC-26,inactive
